Screens as filed in PubChem.
HT1080 IDH1KD tx: toxicity to HT-1080 IDH1 knockdown cells (counter line); HT-1080 IDH1 knockdown viability, ATP luminescence, 48 h; hit rate 2% among 360,000; Potency, µM (highest dose often 46.1 µM), without a hit: at the highest dose activity, negative = toxicity, actives largely listed as cytotoxic;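 note: 0% = DMSO wells and -100% = cell-free medium wells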
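HT-1080-IDH1KD cells (IDH1 knocked down), 750/well in RPMI with 5% FBS, treated with compound 48 h at 37 degrees C. Viability by CellTiter-Glo luminescence, normalised to DMSO and no-cell wells; concentration-response curves classed.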
KB-3-1 tox: KB-3-1 parental cell cytotoxicity | AID 1347075 | Potency, µM (doses to about 46.1 µM), most hits filed as cytotoxic | hit rate 1.4% among 400,000 | KB-3-1 viability, CellTiter-Glo ATP luminescence, 72 h; note: % is set by controls: 0 for no effect and ±100 for the full control effect; nearly all actives have a fitted effect of over 60% in size
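72 h, 37 °C compound treatment of KB-3-1 parental cells; CellTiter-Glo added, 10 min, luminescence read. Data corrected against DMSO-only plates and normalized before curve fitting.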
TGFb SMAD3 inh: inhibitors of TGF-b signaling. Potency, µM (series often up to 46.1 µM), inactives show at the top dose activity, negative = inhibition, most hits filed as inhibitors. HepG2 CAGA-GFP TGF-b/SMAD3 reporter, GFP fluorescence, 18 h; TGF-beta stimulated, 500 pg/mL final. AID 588855. hit rate 1.2% among 410,000; note: % is set by controls: 0 for no effect and ±100 for the full control effect; nearly all actives have a fitted effect of over 65% in size
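Inhibition of TGF-beta-driven CAGA-GFP reporter expression in HEPG2 cells is measured by cellular GFP fluorescence after 18 h stimulation with 500 pg/mL recombinant TGF-beta in 1% FBS medium at 37 degrees C.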
HepG2 tox: HepG2 cytotoxicity, counter-screen for TGF-b inhibitors | HepG2 CAGA-GFP viability, ATP luminescence, 18 h | Potency, µM (highest dose often 46.1 µM), for inactives: at the highest dose activity change, negative = cytotoxicity, most hits filed as cytotoxic | hit rate 0.76% among 410,000 | AID 588856
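CellTiter-Glo luminescence gave cytotoxicity after 18 hours at 37 degrees C. The cells were HepG2 CAGA-GFP in 1% FBS DMEM, stimulated with 500 pg/mL TGF-beta after compound addition. %Activity was normalised to no-cell wells (complete cell-killing) and DMSO (no toxicity), and curves were fitted and classified.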
KB-V1 MDR tox: kills drug-selected multidrug resistant KB-V1 cells. KB-V1 MDR cells viability, CellTiter-Glo, 72 h. Potency, µM (series often up to 46.1 µM), actives largely listed as cytotoxic. hit rate 3.4% among 400,000. AID 1347076; note: % is set by controls: 0 for no effect and ±100 for the full control effect; nearly all actives have a fitted effect of over 60% in size
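Cytotoxicity toward P-gp-expressing KB-V1 cells was determined as loss of CellTiter-Glo luminescence after 72 h at 37 degrees C. Compounds were tested in quantitative HTS format across a concentration range, with curves fitted to normalized data.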
HT1080NT lethal: kills 2HG-producing HT-1080-NT fibrosarcoma cells; HT-1080-NT fibrosarcoma viability, CellTiter-Glo ATP luminescence, 48 h; Potency, µM (highest dose often 46.1 µM), for inactives: at the highest dose activity, negative = less viability, usual class: cytotoxic; hit rate 1.6% among 360,000; AID 686970;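 note: NT is the 2HG producing partner of a matched IDH1 knockdown line; 0% = DMSO-treated cells and -100% = media-only wells without cells; nearly all actives have a fitted effect of over 55% in size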
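Read-out is CellTiter-Glo luminescence after 10 minutes at room temperature, following 48 hours' compound treatment of HT-1080-NT cells (750 cells/well, RPMI, 5% FBS, 37 degrees C).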
* hit, by the source's call. Compounds with a hit are over-represented: about 6.6% of the library has one in this group of screens. Calls come from the whole dose curve; as a rule, active = well fitted curve in the direction sought with a large enough effect; inconclusive = small, poorly fitted or top-dose-only effect, or another doubt; inactive = no such curve, though single readings can be large; an effect the other way counts as inactive or inconclusive. Potency is the fitted concentration of half-maximal effect.

What do the screens show for `Cc1cc(N2CCN(S(=O)(=O)c3ccc(Cl)cc3)CC2)c2ccccc2n1`?
HT1080 IDH1KD tx: inconclusive; KB-3-1 tox: inconclusive; TGFb SMAD3 inh: 14.1µM*; HepG2 tox: 10µM*; KB-V1 MDR tox: 18.4µM*; HT1080NT lethal: inconclusive

Results for CC1(C)c2[nH]c3ccccc3c2C[C@H]2C(=O)N(Cc3ccccc3F)C(=O)N21 ?
KB-3-1 tox: inconclusive; TGFb SMAD3 inh: inconclusive; HepG2 tox: -34.3%; KB-V1 MDR tox: inconclusive

Results for CC(C)(O)/C=C/C(=O)C(C)(O)C1C(O)CC2(C)C3CC=C4C(C=C(O)C(=O)C4(C)C)C3(C)C(=O)CC12C (stereo unspecified) ?
HT1080 IDH1KD tx: 0.146µM*; KB-3-1 tox: 0.184µM*; TGFb SMAD3 inh: inconclusive; HepG2 tox: -57.0%; KB-V1 MDR tox: 0.92µM*; HT1080NT lethal: 0.651µM*

What do the screens show for `C=CCn1c(O)c(C(CC)=NCCC2=CCCCC2)c(=O)[nH]c1=O`?
HT1080 IDH1KD tx: 3.1%; KB-3-1 tox: inactive; TGFb SMAD3 inh: -6.6%; HepG2 tox: -32.0%; KB-V1 MDR tox: 8.91µM*; HT1080NT lethal: 6.4%

How did COc1ccc(NS(=O)(=O)c2ccc3c(c2)oc(=O)n3C)cc1Cl do in these assays?
HT1080 IDH1KD tx: 0.0%; KB-3-1 tox: inactive; TGFb SMAD3 inh: inconclusive; HepG2 tox: 5.1%; KB-V1 MDR tox: inconclusive; HT1080NT lethal: 2.1%

Results for CCOC(=O)[C@]12Cc3c(cc(OC)c(OC)c3OC)[C@H]1N(C1CCCCC1)C(=O)c1ccccc12 ?
HT1080 IDH1KD tx: 2.91µM*; KB-3-1 tox: 3.26µM*; KB-V1 MDR tox: inconclusive; HT1080NT lethal: 3.26µM*

Results for Oc1ccc2c3c1O[C@H]1[C@@H](O)CC[C@@]4(O)C(C2)N(CC2CCC2)CCC314 (stereo partly specified) ?
HT1080 IDH1KD tx: 15.7%; HT1080NT lethal: 9.1%

What do the screens show for `Cc1ccccc1-c1nn2c(=O)cc(CN3CCN(C(=O)COc4ccccc4Cl)CC3)nc2s1`?
KB-3-1 tox: inactive; TGFb SMAD3 inh: inconclusive; HepG2 tox: -15.2%; KB-V1 MDR tox: inactive

What do the screens show for `CCOC(=O)[C@]12Cc3cc(Cl)ccc3[C@H]1N(C1CCCCC1)C(=O)c1cc(OC)ccc12`?
HT1080 IDH1KD tx: 1.84µM*; KB-3-1 tox: 1.03µM*; KB-V1 MDR tox: 5.8µM*; HT1080NT lethal: 2.31µM*

How did O=C(Nc1ccncc1)c1cccn(Cc2ccccc2)c1=O do in these assays?
HT1080 IDH1KD tx: inconclusive; KB-3-1 tox: inconclusive; TGFb SMAD3 inh: -22.8%; HepG2 tox: -17.8%; KB-V1 MDR tox: 5.8µM*; HT1080NT lethal: inconclusive

What do the screens show for `COc1ccccc1N1CCN(Cc2cc(C)c(C)cc2O)CC1`?
HT1080 IDH1KD tx: -8.8%; KB-3-1 tox: inactive; TGFb SMAD3 inh: 29.4%; HepG2 tox: -29.2%; KB-V1 MDR tox: inconclusive; HT1080NT lethal: -11.4%

Results for Cc1ccc(CNC(=O)CCCn2c(=O)c3sccc3n(CC(=O)Nc3c(C)cccc3C)c2=O)cc1 ?
TGFb SMAD3 inh: 1.1%; HepG2 tox: 3.2%

How did CCOC(=O)[C@]12Cc3cc(OC)ccc3[C@H]1N(CC(=O)OC)C(=O)c1ccccc12 do in these assays?
HT1080 IDH1KD tx: 5.3%; KB-3-1 tox: inactive; KB-V1 MDR tox: inactive; HT1080NT lethal: 5.2%

How did Cc1ccc(NC(=O)c2snnc2C)cc1Cl do in these assays?
HT1080 IDH1KD tx: 6.6%; KB-3-1 tox: inconclusive; TGFb SMAD3 inh: 16.2%; HepG2 tox: -23.5%; KB-V1 MDR tox: 10.3µM*; HT1080NT lethal: 23.6%

What do the screens show for `Cc1ccc(C)c(N2CCN(C(=O)CCNS(=O)(=O)c3ccc4c(c3)oc(=O)n4C)CC2)c1`?
HT1080 IDH1KD tx: -1.6%; KB-3-1 tox: inactive; TGFb SMAD3 inh: -5.3%; HepG2 tox: -3.1%; KB-V1 MDR tox: inactive; HT1080NT lethal: -16.0%

Results for COc1cccc(NC(=O)C2CCN(c3nnc(C)c4c(C)n(-c5ccccc5)nc34)CC2)c1 ?
KB-3-1 tox: inactive; TGFb SMAD3 inh: inconclusive; HepG2 tox: -37.6%; KB-V1 MDR tox: inactive

Results for N#Cc1ccccc1Cn1cc(C(=O)c2ccccc2F)c2ccccc21 ?
HT1080 IDH1KD tx: -1.0%; KB-3-1 tox: inactive; TGFb SMAD3 inh: -5.3%; HepG2 tox: -8.0%; KB-V1 MDR tox: 2.31µM*; HT1080NT lethal: 0.0%

Results for COC(=O)C1=C(c2cc3ccccc3s2)C[C@@H]2CC[C@H]1N2C(=O)N1CCC(O)CC1 ?
HT1080 IDH1KD tx: -0.2%; KB-3-1 tox: inconclusive; TGFb SMAD3 inh: 0.4%; HepG2 tox: -6.1%; KB-V1 MDR tox: inactive; HT1080NT lethal: 19.6%

Results for Cn1c(=O)oc2cc(S(=O)(=O)NCCC(=O)NCCc3ccc(Cl)cc3)ccc21 ?
HT1080 IDH1KD tx: -17.9%; KB-3-1 tox: 16.4µM*; TGFb SMAD3 inh: inconclusive; HepG2 tox: -96.1%; KB-V1 MDR tox: inactive; HT1080NT lethal: inconclusive

What do the screens show for `CCCNC(=O)c1cnn2c(C)c(Cc3c(C)cc(C)cc3C)c(C)nc12`?
TGFb SMAD3 inh: inconclusive; HepG2 tox: -24.8%

What do the screens show for `N[C@H](CO)Cc1ccccc1`?
HT1080 IDH1KD tx: 29.1µM*; KB-3-1 tox: inactive; TGFb SMAD3 inh: 0.2%; HepG2 tox: -4.8%; KB-V1 MDR tox: inactive; HT1080NT lethal: -10.6%

How did O=C(Cn1c(=O)n(CC2CCC(C(=O)NCCc3ccccc3)CC2)c(=O)c2ccccc21)Nc1cccc(F)c1 (stereo unspecified) do in these assays?
KB-3-1 tox: inactive; TGFb SMAD3 inh: inconclusive; HepG2 tox: -9.6%; KB-V1 MDR tox: inactive
